“And” between values parts separate entries of the source, which are not always exact repeats. Equal entries are not always repeated. Records with an inconclusive call do not appear. Entries that show only a call come without a potency. A structure can be active in one record and inactive in another. The source made the active and inactive calls. Unless noted, calls follow the shape of the dose curve; as a rule, active = well fitted curve in the direction sought with a large enough effect in the repeat runs; inconclusive = weak or mixed curves; inactive = no such curve, though single readings can be large; an effect the other way counts as inactive or inconclusive.
Tests used:
[1] = qHTS assay to identify small molecule antagonists of the thyroid receptor (TR) signaling pathway - cell viability counter screen (AID 743064); also: nearly all actives have a fitted effect of over 50% in size; also: potency is read from the fitted curve at half-maximal effect
Procedure, shortened: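 Counter screen for cytotoxicity: compound plus T3 (1 nM final) on GH3.TRE-Luc cells, 23.5 h at 37 °C, then fluorescence viability readout with CellTiter-Fluor.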

[2] = qHTS assay to identify small molecule antagonists of the thyroid receptor (TR) signaling pathway (AID 743065); also: nearly all actives have a fitted effect of over 55% in size; also: potency is read from the fitted curve at half-maximal effect
Procedure, shortened: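 GH3.TRE-Luc rat pituitary cells (two TREs driving luciferase) were dosed with compound, then stimulated with 1 nM T3 (final) for 23.5 h at 37 C. ONE-Glo luminescence was the read-out, with CellTiter-Fluor fluorescence as the cytotoxicity counter-screen.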

[3] = system: thyroid hormone receptor (rat, GH3 cells); assay: qHTS assay to identify small molecule agonists of the thyroid receptor (TR) signaling pathway (AID 743066; calls by dose curve)
[4] = target: Estrogen receptor (Homo sapiens) (UniProt P03372); assay: qHTS assay to identify small molecule antagonists of the estrogen receptor alpha (ER-alpha) signaling pathway (AID 743069; active = well fitted curve in the direction sought with a large enough effect in the signal ratio in the repeat runs, not every such curve was filed as active; the % refers to the signal ratio)
Procedure, shortened: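 Beta-lactamase FRET fluorescence is read after 2 hr at room temperature with LiveBLAzer B/G substrate. Before that, ER-alpha-bla HEK293 cells sit 4 hr after plating, then receive compound plus 17beta-estradiol and incubate 18 hr at 37C.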

[5] = qHTS assay to identify small molecule antagonists of the estrogen receptor alpha (ER-alpha) signaling pathway - cell viability counter screen (AID 743074; calls by dose curve;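 also: HEK293 cells carrying ER-alpha-UAS-bla reporter stimulated with 17beta-estradiol; nearly all actives have a fitted effect of over 45% in size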; also: potency is read from the fitted curve at half-maximal effect)
[6] = target: Estrogen receptor (Homo sapiens) (UniProt P03372); assay: qHTS assay to identify small molecule agonists of the estrogen receptor alpha (ER-alpha) signaling pathway (AID 743075; calls by dose curve;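 also: HEK293 GripTite cells with ER-alpha and UAS-driven beta-lactamase reporter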)
[7] = target: Estrogen receptor (Homo sapiens) (UniProt P03372); assay: qHTS assay to identify small molecule agonists of the estrogen receptor alpha (ER-alpha) signaling pathway using the BG1 cell line (AID 743079); also: nearly all actives have a fitted effect of over 20% in size
[8] = qHTS assay to identify small molecule antagonists of the estrogen receptor alpha (ER-alpha) signaling pathway using the BG1 cell line (AID 743080; calls by dose curve;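 also: BG1 cells stimulated with 17beta-estradiol alongside compound; series mostly up to about 70 µM; nearly all actives have a fitted effect of over 25% in size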)
Procedure, shortened: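 BG1-Luc-4E2 cells (endogenous full-length ER-alpha, 4xERE luciferase) hormone-starved 5 days in charcoal-stripped FBS, plated 4,000/well for 24 h, then compound plus 17beta-estradiol for 21.5 h at 37 C; ONE-Glo luminescence read.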

[9] = qHTS assay to identify small molecule antagonists of the estrogen receptor alpha (ER-alpha) signaling pathway using the BG1 cell line - cell viability counter screen (AID 743081);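 also: compound given together with 17beta-estradiol as the ER stimulus; nearly all actives have a fitted effect of over 45% in size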; also: potency is read from the fitted curve at half-maximal effect
[10] = target: Aromatase (Homo sapiens) (UniProt P11511); assay: qHTS assay to identify aromatase inhibitors (AID 743083); also: nearly all actives have a fitted effect of over 55% in size; also: potency is read from the fitted curve at half-maximal effect
[11] = qHTS assay to identify aromatase inhibitors - cell viability counter screen (AID 743084);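 also: cells stimulated with testosterone during compound exposure; nearly all actives have a fitted effect of over 55% in size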; also: potency is read from the fitted curve at half-maximal effect
[12] = target: Aryl hydrocarbon receptor (Homo sapiens) (UniProt P35869); assay: qHTS assay to identify small molecule that activate the aryl hydrocarbon receptor (AhR) signaling pathway (AID 743085); also: nearly all actives have a fitted effect of over 15% in size; also: potency is read from the fitted curve at half-maximal effect;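 as to activation: HG2L7.5c1 human HepG2 liver cells with stably integrated DRE-driven firefly reporter; series mostly up to about 70 µM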
Procedure, shortened: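 Measured in HG2L7.5c1 cells: CellTiter-Fluor signal (30 min incubation, 37C) for viability, then luciferase luminescence (30 min, room temperature). Compound contact time was 24 h at 37C, following a 5 h pre-incubation.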

[13] = qHTS assay to identify small molecule that activate the aryl hydrocarbon receptor (AhR) signaling pathway - cell viability counter screen (AID 743086); also: nearly all actives have a fitted effect of over 45% in size; also: potency is read from the fitted curve at half-maximal effect
Procedure, shortened: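 HepG2-AhR-luc (HG2L7.5c1) cells, 4000/well, treated 24 h at 37 C with compound; viability measured as CellTiter-Fluor fluorescence after 30 min in the same wells as the luciferase read.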

[14] = target: Peroxisome proliferator-activated receptor gamma (Homo sapiens) (UniProt P37231); assay: qHTS assay to identify small molecule agonists of the peroxisome proliferator-activated receptor gamma (PPARg) signaling pathway (AID 743094; active = well fitted activation curve with a large enough effect in the signal ratio in the repeat runs, not every such curve was filed as active; the % refers to the signal ratio)
Procedure, shortened: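 HEK293H PPARg-bla cells, 5 h settle at 37C/5% CO2; compound (DMSO) 17 h, 37C; B/G FRET substrate 1 h RT; fluorescence intensity read-out. qHTS format.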

[15] = target: Peroxisome proliferator-activated receptor gamma (Homo sapiens) (UniProt P37231); assay: qHTS assay to identify small molecule antagonists of the peroxisome proliferator-activated receptor gamma (PPARg) signaling pathway (AID 743191; calls by dose curve; also: series mostly up to about 63 µM; nearly all actives have a fitted effect of over 30% in size)
Procedure, shortened: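 GeneBLAzer PPARg UAS-bla HEK293H cells, 5 h post-plating, exposed to compounds 17 h at 37C. LiveBLAzer B/G FRET substrate added for 1 h at room temperature; beta-lactamase reporter read by fluorescence intensity.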

[16] = qHTS assay to identify small molecule antagonists of the peroxisome proliferator-activated receptor gamma (PPARg) signaling pathway - cell viability counter screen (AID 743194); also: nearly all actives have a fitted effect of over 55% in size
Procedure, shortened: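 Cytotoxicity counter screen in PPARg-bla HEK293H cells, same wells as reporter assay. Compounds plus 50 nM rosiglitazone (final) for 17 h at 37 C, then viability read by CellTiter-Glo luminescence.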

[17] = qHTS assay for small molecule agonists of the antioxidant response element (ARE) signaling pathway (AID 743202; active = well fitted activation curve with a large enough effect in the signal ratio in the repeat runs, not every such curve was filed as active; the % refers to the signal ratio; also: potency is read from the fitted curve at half-maximal effect)
Procedure, shortened: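 HepG2 ARE-bla reporter line, 2,000 cells/well; 5 h preincubation 37 C/5% CO2; compound (DMSO) 16 h 37 C; B/G FRET substrate 2 h RT; fluorescence intensity.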

[18] = qHTS assay for small molecule agonists of the antioxidant response element (ARE) signaling pathway - cell viability counter screen (AID 743203; calls by dose curve; also: nearly all actives have a fitted effect of over 55% in size)
Procedure, shortened: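 Luminescence read-out (CellTiter-Glo, 30 min at room temperature) measured cell viability in the same wells as the ARE beta-lactamase reporter. HepG2 ARE-bla cells were treated with compounds for 16 hrs at 37C/5% CO2.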

[19] = qHTS assay for small molecule activators of the heat shock response signaling pathway - cell viability counter screen (AID 743209); also: nearly all actives have a fitted effect of over 50% in size
Procedure, shortened: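 HSE-bla HeLa; 1500 cells/well; overnight 37 C, 5% CO2; compound 5 h 37 C; LiveBLAzer B/G substrate 2.5 h RT; CellTiter-Glo 30 min RT; luminescence.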

[20] = qHTS assay for small molecule activators of the heat shock response signaling pathway (AID 743210; active = well fitted activation curve with a large enough effect in the signal ratio in the repeat runs, with a control signal flat, not every such curve was filed as active; the % refers to the signal ratio; also: potency is read from the fitted curve at half-maximal effect;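 as to activation: HeLa cells with beta-lactamase reporter driven by heat shock elements; series mostly up to about 63 µM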)
Procedure, shortened: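 Beta-lactamase reporter read-out: FRET substrate fluorescence after 2.5 h at RT, following 5 h compound treatment at 37 C of HeLa cells carrying HSE-driven bla reporter; quantitative HTS format.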

Aryl hydrocarbon receptor (Homo sapiens), sequence (P35869 whole entry, looked up): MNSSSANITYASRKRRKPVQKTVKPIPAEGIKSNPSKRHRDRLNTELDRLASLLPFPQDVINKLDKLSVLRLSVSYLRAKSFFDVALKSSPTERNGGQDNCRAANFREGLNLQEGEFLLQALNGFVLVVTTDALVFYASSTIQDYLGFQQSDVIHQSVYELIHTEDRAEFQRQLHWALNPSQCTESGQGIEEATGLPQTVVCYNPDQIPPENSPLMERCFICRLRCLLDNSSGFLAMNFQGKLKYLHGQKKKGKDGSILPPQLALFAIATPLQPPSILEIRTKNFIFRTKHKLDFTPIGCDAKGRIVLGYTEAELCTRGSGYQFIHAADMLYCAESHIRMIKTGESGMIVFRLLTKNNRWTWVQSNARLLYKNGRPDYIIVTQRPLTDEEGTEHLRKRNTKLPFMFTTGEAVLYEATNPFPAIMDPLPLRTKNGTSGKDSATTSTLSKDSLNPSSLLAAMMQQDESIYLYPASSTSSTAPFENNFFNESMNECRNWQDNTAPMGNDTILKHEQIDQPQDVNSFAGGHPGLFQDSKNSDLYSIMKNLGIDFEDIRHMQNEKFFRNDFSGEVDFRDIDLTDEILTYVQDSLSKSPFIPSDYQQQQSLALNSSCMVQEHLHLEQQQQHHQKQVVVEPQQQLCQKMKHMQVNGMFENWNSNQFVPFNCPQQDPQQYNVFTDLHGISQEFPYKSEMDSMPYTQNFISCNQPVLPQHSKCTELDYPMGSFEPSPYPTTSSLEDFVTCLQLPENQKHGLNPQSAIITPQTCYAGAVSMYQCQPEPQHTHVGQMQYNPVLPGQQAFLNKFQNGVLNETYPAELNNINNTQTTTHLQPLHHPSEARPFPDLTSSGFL
Aromatase (Homo sapiens), sequence (P11511 whole entry, looked up): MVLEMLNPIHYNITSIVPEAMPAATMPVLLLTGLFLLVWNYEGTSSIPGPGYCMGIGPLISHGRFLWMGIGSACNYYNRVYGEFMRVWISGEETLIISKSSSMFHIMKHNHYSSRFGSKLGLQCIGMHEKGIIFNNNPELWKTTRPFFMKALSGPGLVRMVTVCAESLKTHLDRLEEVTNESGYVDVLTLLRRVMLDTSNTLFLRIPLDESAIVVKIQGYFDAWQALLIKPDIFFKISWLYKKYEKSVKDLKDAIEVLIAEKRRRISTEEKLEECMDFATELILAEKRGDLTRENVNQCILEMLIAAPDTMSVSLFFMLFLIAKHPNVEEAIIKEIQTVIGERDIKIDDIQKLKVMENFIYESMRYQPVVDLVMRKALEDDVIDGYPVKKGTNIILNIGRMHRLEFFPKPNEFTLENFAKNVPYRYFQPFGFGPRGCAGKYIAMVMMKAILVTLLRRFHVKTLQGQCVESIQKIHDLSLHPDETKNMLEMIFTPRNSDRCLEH
Estrogen receptor (Homo sapiens), sequence (P03372 whole entry, looked up): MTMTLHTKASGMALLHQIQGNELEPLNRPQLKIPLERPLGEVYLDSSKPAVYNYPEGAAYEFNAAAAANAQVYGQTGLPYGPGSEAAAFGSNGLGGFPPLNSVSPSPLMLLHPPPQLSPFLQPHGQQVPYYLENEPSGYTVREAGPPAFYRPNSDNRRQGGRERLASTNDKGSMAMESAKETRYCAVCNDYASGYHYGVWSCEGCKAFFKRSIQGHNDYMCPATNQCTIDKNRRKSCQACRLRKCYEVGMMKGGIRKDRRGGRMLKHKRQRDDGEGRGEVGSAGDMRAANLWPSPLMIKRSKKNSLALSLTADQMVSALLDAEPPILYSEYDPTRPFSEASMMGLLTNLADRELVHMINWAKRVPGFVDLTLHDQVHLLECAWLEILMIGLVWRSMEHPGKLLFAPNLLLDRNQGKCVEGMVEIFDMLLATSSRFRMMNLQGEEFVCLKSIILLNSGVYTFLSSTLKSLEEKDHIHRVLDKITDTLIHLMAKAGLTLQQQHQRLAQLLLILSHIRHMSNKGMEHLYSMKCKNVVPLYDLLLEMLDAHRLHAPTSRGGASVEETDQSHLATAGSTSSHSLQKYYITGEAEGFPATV
Peroxisome proliferator-activated receptor gamma (Homo sapiens), sequence (P37231 whole entry, looked up): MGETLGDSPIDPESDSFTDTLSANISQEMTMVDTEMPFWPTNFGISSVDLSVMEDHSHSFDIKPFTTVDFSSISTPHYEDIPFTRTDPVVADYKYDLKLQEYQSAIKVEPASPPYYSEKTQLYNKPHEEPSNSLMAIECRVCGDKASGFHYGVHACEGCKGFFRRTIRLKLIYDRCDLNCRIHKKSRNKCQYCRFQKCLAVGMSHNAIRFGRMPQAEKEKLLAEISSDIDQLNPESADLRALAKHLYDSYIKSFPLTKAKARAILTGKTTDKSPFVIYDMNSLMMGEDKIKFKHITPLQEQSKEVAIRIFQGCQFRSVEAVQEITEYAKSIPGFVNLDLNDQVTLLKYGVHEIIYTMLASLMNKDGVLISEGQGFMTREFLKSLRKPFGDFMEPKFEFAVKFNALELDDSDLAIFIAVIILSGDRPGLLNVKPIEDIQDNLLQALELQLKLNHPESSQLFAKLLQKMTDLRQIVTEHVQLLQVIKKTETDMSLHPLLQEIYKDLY

SMILES	Potency [1]	Potency [2]	Potency [3]	Potency [4]	Potency [5]	Potency [6]	Potency [7]	Potency [8]	Potency [9]	Potency [10]	Potency [11]	Potency [12]	Potency [13]	outcome [14]	Potency [15]	Potency [16]	Potency [17]	Potency [18]	Potency [19]	Potency [20]
Cc1cn([C@H]2C[C@H](F)[C@@H](CO)O2)c(=O)[nH]c1=O	inactive	inactive	inactive	inactive	inactive	inactive	inactive	inactive	inactive	inactive	inactive	inactive	inactive	inactive	inactive	inactive	inactive	inactive	inactive	inactive
CC[C@H]1OC(=O)[C@H](C)[C@@H](O[C@H]2C[C@@](C)(OC)[C@@H](O)[C@H](C)O2)[C@H](C)[C@@H](O[C@@H]2O[C@H](C)C[C@H](N(C)C)[C@H]2O)[C@](C)(O)C[C@@H](C)/C(=N\OCOCCOC)[C@H](C)[C@@H](O)[C@]1(C)O	inactive and 32.1 µM (active)	inactive	inactive	inactive	inactive	inactive	inactive	inactive	inactive and 18.1 µM (active)	inactive	inactive and 10.2 µM (active)	inactive	inactive	inactive	–	inactive	inactive	inactive	inactive	–
c1ccc2sc(SSc3nc4ccccc4s3)nc2c1	inactive	inactive	inactive	inactive	inactive	inactive	inactive	inactive	inactive	inactive	inactive	inactive	inactive	inactive	–	inactive	13 µM (active)	inactive	inactive	–
CC(C)COC(=O)COc1cc(Cl)c(Cl)cc1Cl	inactive	inactive	inactive	inactive	inactive	inactive	inactive	inactive	inactive	inactive	inactive	inactive	inactive	inactive	inactive	inactive	–	–	inactive	inactive
C=CC(=O)O	inactive	inactive	inactive	inactive	inactive	inactive	inactive	inactive	inactive	inactive	inactive	inactive	inactive	inactive	inactive	inactive	–	–	inactive	–
CNc1c2c(nn1C)CCCC2	inactive	inactive	inactive	inactive	inactive	inactive	inactive	inactive	inactive	inactive	inactive	inactive	inactive	inactive	inactive	inactive	inactive	–	inactive	inactive
COc1ccc2nc(S(=O)Cc3ncc(C)c(OC)c3C)[nH]c2c1 (configuration not stated)	inactive	inactive	inactive	inactive	inactive	inactive	inactive	inactive	inactive	inactive	inactive	48 µM (active)	inactive	inactive	inactive	inactive	17 µM (active) and 16.8 µM (active)	inactive	inactive	30.5 µM (active) and inactive
CC(=O)OCCC1CCCCC1	inactive	inactive	inactive	inactive	inactive	inactive	inactive	inactive	inactive	inactive	inactive	inactive	inactive	inactive	inactive	inactive	inactive	inactive	inactive	inactive
COc1cc(NS(=O)(=O)c2ccc(N)cc2)nc(C)n1	inactive	inactive	inactive	–	inactive	inactive	inactive	inactive	inactive	inactive	inactive	inactive	inactive	inactive	–	inactive	inactive	–	inactive	inactive
O=NN(CCCl)C(=O)NCCCl	inactive	inactive	inactive	–	inactive	inactive	inactive	inactive	inactive	inactive	inactive	inactive	inactive	inactive	inactive	–	–	inactive	inactive	inactive
Cc1cc([N+](=O)[O-])ccc1N	inactive	inactive	inactive	inactive	–	inactive	–	inactive	inactive	–	53.8 µM (active)	–	–	inactive	–	inactive	inactive	–	inactive	–
COC(=O)c1sccc1S(N)(=O)=O	inactive	inactive	inactive	–	inactive	inactive	inactive	inactive	inactive	inactive	inactive	inactive	inactive	inactive	inactive	inactive	–	inactive	inactive	inactive
COc1cc(C(C)=O)ccc1OCCCN1CCC(c2noc3cc(F)ccc23)CC1	21.1 µM (active)	23.7 µM (active)	inactive	inactive	inactive	inactive	inactive	inactive	–	inactive	inactive	inactive	–	–	–	inactive	–	inactive	inactive	inactive
C=C(C)C(=O)OCCC(F)(F)C(F)(F)C(F)(F)C(F)(F)C(F)(F)C(F)(F)F	inactive	inactive	inactive	–	inactive	inactive	inactive	inactive	inactive	inactive	inactive	inactive	inactive	inactive	–	inactive	inactive	inactive	inactive	inactive
COc1cc(S(=O)(=O)Nc2ccccc2)c(OC)cc1N	inactive	inactive	inactive	inactive	–	inactive	inactive	inactive	inactive	inactive	inactive	inactive	inactive	inactive	inactive	inactive	–	–	inactive	inactive
BrC(Br)C(Br)Br	inactive	inactive	inactive	inactive	inactive	inactive	inactive	inactive	inactive	inactive	inactive	–	inactive	inactive	–	inactive	inactive	–	–	inactive

SMILES	Potency [1]	Potency [2]	Potency [3]	Potency [4]	Potency [5]	Potency [6]	Potency [7]	Potency [8]	Potency [9]	Potency [10]	Potency [11]	Potency [12]	Potency [13]	outcome [14]	Potency [15]	Potency [16]	Potency [17]	Potency [18]	Potency [19]	Potency [20]
CCN(Cc1cccc(S(=O)(=O)O)c1)c1ccc(C(=C2C=CC(=[N+](CC)Cc3cccc(S(=O)(=O)O)c3)C=C2)c2ccccc2S(=O)(=O)[O-])cc1	34.5 µM (active)	15.4 µM (active)	inactive	inactive	–	inactive	–	–	38.7 µM (active)	17.3 µM (active)	13.7 µM (active)	inactive	27.4 µM (active)	inactive	–	inactive	inactive	–	–	inactive
Nc1ccc(NC(=O)c2ccc(N)cc2)cc1	inactive	inactive	inactive	inactive	inactive	inactive	inactive	inactive	inactive	–	54.5 µM (active)	inactive	inactive	inactive	inactive	inactive	inactive	inactive	inactive	inactive
O=[N+]([O-])c1ccc2ncccc2c1	inactive	inactive	inactive	inactive	inactive	inactive	inactive	inactive	inactive	inactive	inactive	–	inactive	inactive	–	inactive	inactive	inactive	inactive	inactive
O=C1NC(=O)c2cccc3cccc1c23	inactive	inactive	inactive	–	inactive	inactive	inactive	inactive	inactive	inactive	inactive	21.7 µM (active)	inactive	inactive	inactive	inactive	–	inactive	inactive	inactive
O=C(CCS)OCC(COC(=O)CCS)(COC(=O)CCS)COC(=O)CCS	inactive	inactive	inactive	inactive	inactive	inactive	inactive	inactive	inactive	inactive	–	inactive	inactive	inactive	–	–	–	–	–	–
CC(C)(C)C1(CCc2ccc(Cl)cc2)CO1 (configuration not stated)	inactive	inactive	inactive	–	inactive	inactive	inactive	inactive	inactive	inactive	inactive	inactive	inactive	inactive	inactive	inactive	inactive	inactive	inactive	inactive
CCCCC(CC)COS(=O)(=O)O (configuration not stated)	inactive	inactive	inactive	inactive	inactive	inactive	inactive	inactive	inactive	inactive	inactive	–	inactive	–	–	inactive	–	inactive	inactive	inactive
Cc1ccc2c(c1)CCCN2	inactive	inactive	inactive	inactive	inactive	inactive	inactive	–	inactive	inactive	inactive	61.1 µM (active)	inactive	inactive	–	inactive	inactive	inactive	inactive	inactive
CC(C)C1CCC(C(=O)N[C@H](Cc2ccccc2)C(=O)O)CC1 (some centres not stated)	inactive	inactive	inactive	inactive	inactive	inactive	inactive	inactive	inactive	inactive	inactive	–	inactive	inactive	–	inactive	inactive	inactive	inactive	inactive
Cc1ccc(Nc2c(F)cccc2Cl)c(CC(=O)O)c1	inactive	inactive	inactive	inactive	inactive	inactive	inactive	inactive	inactive	inactive	inactive	–	inactive	–	–	inactive	–	inactive	inactive	inactive
O=C(O)CCS	inactive	inactive	inactive	–	inactive	inactive	inactive	inactive	inactive	inactive	inactive	inactive	inactive	inactive	–	inactive	inactive	inactive	–	inactive
CCC(CO)(CO)CO	inactive	inactive	inactive	–	inactive	inactive	inactive	inactive	inactive	inactive	inactive	inactive	inactive	inactive	inactive	inactive	inactive	inactive	inactive	inactive
CCC(C)(C)C(=O)O	inactive	inactive	inactive	inactive	inactive	inactive	–	inactive	inactive	inactive	inactive	inactive	inactive	inactive	inactive	inactive	inactive	inactive	inactive	inactive
Nc1ccc(N=Nc2ccc(N)cc2)cc1	24.3 µM (active)	inactive	inactive	inactive	inactive	inactive	inactive	inactive	–	inactive	–	inactive	–	inactive	–	–	2.43 µM (active)	inactive	inactive	inactive
COc1cc(NCc2ccc3nc(N)nc(N)c3c2C)cc(OC)c1OC	8.41 µM (active)	0.668 µM (active)	inactive	inactive	0.213 µM (active)	inactive	inactive	–	–	–	–	29.8 µM (active)	29.8 µM (active)	–	–	–	–	–	inactive	inactive
O=C(c1ccccc1)C1CCC1	inactive	inactive	inactive	inactive	inactive	inactive	inactive	inactive	inactive	inactive	inactive	–	inactive	inactive	inactive	inactive	inactive	–	inactive	–
